{"source": "PubChem BioAssay (EPA / NIEHS)", "note": "Activity calls are given as the source filed them. How the source made its calls: active means hit-call score of the fitted dose curve at least 0.9, where 1 is the maximum; inactive means score below 0.9.", "data": [{"read-out": "urokinase Plasminogen Activator (uPA), PLAU (gene 5328)", "test": "BSK_BF4T_uPA: BioMAP Diversity Plus: BF4T Assay for urokinase Plasminogen Activator (uPA) Biomarker Activity (AID 2284275)", "settings": "primary human bronchial epithelial cells with fibroblasts", "protocol": "BSK_BF4T is a cell-based, multiplexed-readout assay that uses bronchial epithelial cells and dermal fibroblasts, a human vascular primary cell, with measurements taken at 24 hours after chemical dosing in a microplate: 96-well plate.BSK_BF4TA is an assay component measured in the BSK_BF4T assay. It measures uPA antibody related to regulation of gene expression using ELISA technology.Data from the assay component BSK_BF4TA was analyzed at the endpoint, BSK_BF4TA, in the positive analysis fitting direction relative to DMSO as the negative control and baseline of activity. Using a type of binding reporter, gain or loss-of-signal activity can be used to understand protein changes. To generalize the intended target to other relatable targets, this assay endpoint is annotated to the 'protease' intended target family, where the subfamily is 'serine protease'.\nThe levels of cell surface (or secreted, indicated by the prefix \"s\") biomarker endpoints were measured by ELISA. Overt cytotoxicity to cells in confluent adherent cultures (all systems other than the BT system) was assessed by measuring total protein levels using sulforhodamine B (SRB) staining in parallel cultures at the time of biomarker measurements, indicated as SRB endpoints. For proliferation assays for adherent cell types, individual cell types are cultured at sub-confluence and relative cell numbers quantified by SRB staining at time points optimized for each system (48 h: 3C and CASM3C systems; 72 h: BT and HDF3CGF systems; 96 h: SAg system). SRB was performed by staining cells with 0.1% SRB after fixation with 10% TCA and reading wells at 560 nm.Viability and proliferation of PBMC (T cells) was quantified by Alamar Blue reduction for the SAg and BT systems. For PBMC viability (referred to as PBMC Cytotoxicity within the assay endpoint names), cells were plated (75,000/well in a 96-well plate) and then chemical samples added for 1 h before addition of activators, SEB and TSST-1 (20 ng/mL final concentration each). Cells were incubated for 90 h. Then, Alamar Blue (20 uL/well) (Invitrogen, Cat DAL1100) was added for 6 h, and the plates were read with a fluorescence microplate reader at 546/580 nm (excitation/emission). For PBMC proliferation, cells were plated and activated as above but incubated for only 16 h prior to addition of Alamar Blue. Plates were read after 6 h.", "values": [{"smiles": "NCC(F)(F)C(F)(F)C(F)(F)C(F)(F)F", "outcome": "inactive"}, {"smiles": "OC(O)(C(F)C(O)(O)C(F)(F)F)C(F)(F)F", "outcome": "inactive"}, {"smiles": "O=S(=O)(O)CCC(F)(F)C(F)(F)C(F)(F)C(F)(F)C(F)(F)C(F)(F)F", "outcome": "inactive"}, {"smiles": "FC(F)C(F)(F)COCC1CO1", "note": "(stereo not given)", "outcome": "inactive"}, {"smiles": "OCCC(F)(F)C(F)(F)C(F)(F)C(F)(F)F", "outcome": "inactive"}, {"smiles": "C[Si](C)(C)C(F)(F)C(F)(F)C(F)(F)F", "outcome": "inactive"}, {"smiles": "FC(F)(F)C(F)(F)C(F)(F)C(F)(F)C(F)(F)C(F)(F)I", "outcome": "inactive"}, {"smiles": "FC(F)(F)COC(OCC(F)(F)F)OCC(F)(F)F", "outcome": "inactive"}, {"smiles": "FC(F)=C(F)C(F)(F)C(F)(F)C(F)(F)C(F)(F)C(F)(F)C(F)(F)F", "outcome": "inactive"}, {"smiles": "O=C(Cl)C(F)(F)C(F)(F)C(F)(F)C(=O)Cl", "outcome": "inactive"}]}]}
